Read-out in assay [1]: NAD(P)H dehydrogenase [quinone] 1 (NQO1), NQO1 (gene 1728)
In words: LTEA_HepaRG_NQO1: Life Technologies and Expression Analysis (LTEA) Assay for NAD(P)H dehydrogenase [quinone] 1 (NQO1) using HepaRG (AID 2283526). The conditions noted are these: mRNA level, 48 h; actives raise or lower the signal. The method in brief: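 Differentiated human HepaRG cells in serum-free induction medium, dosed in duplicate for 48 h at 8 half-log concentrations up to 100 uM in 0.5% DMSO. NQO1 mRNA by qRT-PCR normalized to ACTB, GAPDH, POLR2A; bidirectional fit versus DMSO baseline.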

Read-out in assay [2]: Nuclear factor erythroid 2-related factor 2 (Homo sapiens) (UniProt Q16236)
In words: LTEA_HepaRG_NFE2L2: Life Technologies and Expression Analysis (LTEA) Assay for Nuclear factor erythroid 2-related factor 2 (NFE2L2) Transcription Factor using HepaRG (AID 2283527).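 Note: TaqMan qRT-PCR transcript level normalised to ACTB GAPDH and POLR2A housekeeping genes.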 The conditions noted are these: mRNA level, 48 h; actives raise or lower the signal. An outline of the steps:
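Transcript level of NFE2L2 is the read-out, measured by microfluidic TaqMan qRT-PCR and normalized to three housekeeping genes. Human HepaRG cultures received test chemical for 48 h at up to 100 uM in half-log steps. Gain or loss of signal is fitted relative to 0.5% DMSO.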

Read-out in assay [3]: succinate dehydrogenase complex iron sulfur subunit B (SDHB), SDHB (gene 6390)
In words: LTEA_HepaRG_SDHB: Life Technologies and Expression Analysis (LTEA) Assay for succinate dehydrogenase complex iron sulfur subunit B (SDHB) using HepaRG (AID 2283528). The conditions noted are these: mRNA level, 48 h; actives raise or lower the signal. An outline of the steps:
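HepaRG, 48 h exposure, 8-pt half-log series from 100 uM in 0.5% DMSO, duplicates. Readout: SDHB mRNA by Fluidigm qRT-PCR vs housekeeping genes; bidirectional fit relative to DMSO.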

Read-out in assay [4]: Signal transducer and activator of transcription 3 (Homo sapiens) (UniProt P40763)
In words: LTEA_HepaRG_STAT3: Life Technologies and Expression Analysis (LTEA) Assay for Signal transducer and activator of transcription (STAT3) using HepaRG (AID 2283529). The conditions noted are these: mRNA level, 48 h; actives raise or lower the signal. An outline of the steps:
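Read-out is STAT3 mRNA level by qRT-PCR, normalized to three housekeeping genes, in human HepaRG liver cells treated for 48 h. Concentrations ran from 100 uM downward in half-log steps; curves were fitted for gain or loss relative to 0.5% DMSO.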

Read-out in assay [5]: solute carrier (SLCO1B1), SLCO1B1 (gene 10599)
In words: LTEA_HepaRG_SLCO1B1: Life Technologies and Expression Analysis (LTEA) Assay for solute carrier (SLCO1B1) using HepaRG (AID 2283530). The conditions noted are these: mRNA level, 48 h; actives raise or lower the signal. The method in brief:
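SLCO1B1 transcript levels were quantified by TaqMan qRT-PCR using three housekeeping genes for normalization. This followed 48 h chemical exposure (100 uM top, half-log, 8 points, 0.5% DMSO) of HepaRG liver cells, with gain or loss fitted relative to DMSO.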

Read-out in assay [6]: sulfotransferase 2A1 (SULT2A1), SULT2A1 (gene 6822)
As to the kind of experiment: LTEA_HepaRG_SULT2A1: Life Technologies and Expression Analysis (LTEA) Assay for sulfotransferase 2A1 (SULT2A1) using HepaRG (AID 2283531). The conditions noted are these: mRNA level, 48 h; actives raise or lower the signal. An outline of the steps:
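Expression change of SULT2A1, by qRT-PCR with three housekeeping-gene normalization, was scored bidirectionally versus DMSO. Cells: differentiated HepaRG, dosed in duplicate for 48 h across 8 points, highest 100 µM, half-log dilution, 0.5% DMSO.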

Read-out in assay [7]: Transforming Growth Factor (TGFA), TGFA (gene 7039)
As to the kind of experiment: LTEA_HepaRG_TGFA: Life Technologies and Expression Analysis (LTEA) Assay for Transforming Growth Factor (TGFA) using HepaRG (AID 2283532). The conditions noted are these: mRNA level, 48 h; actives raise or lower the signal. The method in brief:
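HepaRG (human liver line), 48 h exposure, 8 conc. half-log down from 100 uM, 0.5% DMSO vehicle, duplicates; serum-free induction medium. TGFA mRNA by TaqMan qRT-PCR, ACTB/GAPDH/POLR2A normalization; gain/loss fit vs DMSO.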

Read-out in assay [8]: Transforming Growth Factor (TGFB1), TGFB1 (gene 7040)
As to the kind of experiment: LTEA_HepaRG_TGFB1: Life Technologies and Expression Analysis (LTEA) Assay for Transforming Growth Factor (TGFB1) Transporter using HepaRG (AID 2283533). The conditions noted are these: mRNA level, 48 h; actives raise or lower the signal. The method in brief:
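TGFB1 transcript measured by qRT-PCR with normalisation to three housekeeping genes (ACTB, GAPDH, POLR2A); human HepaRG line treated in duplicate for 48 hr with an 8-point series topping at 100 uM, 0.5% DMSO vehicle, bidirectionally fitted.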

Read-out in assay [9]: TIMP1, TIMP1 (gene 7076)
In words: LTEA_HepaRG_TIMP1: Life Technologies and Expression Analysis (LTEA) Assay for TIMP1 using HepaRG (AID 2283534). The conditions noted are these: mRNA level, 48 h; actives raise or lower the signal. The method in brief: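 Bidirectional change in TIMP1 transcript versus 0.5% DMSO, measured by TaqMan qRT-PCR with three housekeeping genes for normalization. HepaRG human liver cells dosed 48 h in duplicate, top concentration 100 uM with half-log dilutions.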

Read-out in assay [10]: Tumor necrosis factor receptor 1 (TNFRSF1A), TNFRSF1A (gene 7132)
In words: LTEA_HepaRG_TNFRSF1A: Life Technologies and Expression Analysis (LTEA) Assay for Tumor necrosis factor receptor 1 (TNFRSF1A) using HepaRG (AID 2283535). The conditions noted are these: mRNA level, 48 h; actives raise or lower the signal. The method in brief: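 mRNA measured by qRT-PCR (TaqMan, Fluidigm arrays) against ACTB/GAPDH/POLR2A housekeepers after 48 h chemical exposure of HepaRG cells. Top concentration 100 uM, half-log 8-point series, duplicates; vehicle 0.5% DMSO, both fit directions.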

Read-out in assay [11]: Thyroid Hormone Responsive (THRSP), THRSP (gene 7069)
As to the kind of experiment: LTEA_HepaRG_THRSP: Life Technologies and Expression Analysis (LTEA) Assay for Thyroid Hormone Responsive (THRSP) using HepaRG (AID 2283536). The conditions noted are these: mRNA level, 48 h; actives raise or lower the signal. An outline of the steps: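 mRNA induction or loss relative to 0.5% DMSO vehicle was fitted bidirectionally across an eight-point curve whose highest exposure was 100 uM. Human HepaRG liver cells received chemicals in duplicate over 48 h before RNA extraction.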

Read-out in assay [12]: UDP glucuronosyltransferase (UGT1A1), UGT1A1 (gene 54658)
In words: LTEA_HepaRG_UGT1A1: Life Technologies and Expression Analysis (LTEA) Assay for UDP glucuronosyltransferase (UGT1A1) using HepaRG (AID 2283538). The conditions noted are these: mRNA level, 48 h; actives raise or lower the signal. An outline of the steps:
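HepaRG cells, 0.5% DMSO vehicle, 48 h exposure in serum-free induction medium to 8-point half-log series topping at 100 uM, in duplicate. UGT1A1 mRNA by Fluidigm qRT-PCR, normalized to ACTB/GAPDH/POLR2A; bidirectional fit versus DMSO.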

Read-out in assay [13]: UDP glucuronosyltransferase (UGT1A6), UGT1A6 (gene 54578)
As to the kind of experiment: LTEA_HepaRG_UGT1A6: Life Technologies and Expression Analysis (LTEA) Assay for UDP glucuronosyltransferase (UGT1A6) using HepaRG (AID 2283539). The conditions noted are these: mRNA level, 48 h; actives raise or lower the signal. The method in brief:
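Expression was quantified by TaqMan qRT-PCR on Fluidigm arrays with ACTB/GAPDH/POLR2A normalization and bidirectional fitting against 0.5% DMSO. HepaRG cells (~100,000/well) were treated in duplicate for 48 h at eight half-log concentrations up to 100 uM in serum-free induction medium.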

Read-out in assay [14]: X-box binding protein 1 (XBP1), XBP1 (gene 7494)
As to the kind of experiment: LTEA_HepaRG_XBP1: Life Technologies and Expression Analysis (LTEA) Assay for X-box binding protein 1 (XBP1) using HepaRG (AID 2283540). The conditions noted are these: mRNA level, 48 h; actives raise or lower the signal. The method in brief:
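XBP1 transcript by qRT-PCR (housekeeping-normalized: ACTB, GAPDH, POLR2A) after 48 h chemical treatment of HepaRG cells, 8-point half-log series topping at 100 uM, vehicle 0.5% DMSO. Gain and loss of signal fitted relative to DMSO.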

A short description of assay [15]: LTEA_HepaRG_LDH_cytotoxicity: Cytotoxicity Assessment in the Life Technologies and Expression Analysis (LTEA) Assay (AID 2283563; active = hit-call score of the fitted dose curve at least 0.9, where 1 is the maximum;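 for AC50: LDH activity released into spent culture medium as a marker of cell death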). The method in brief:
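LDH release into culture medium read after 48 h chemical treatment of HepaRG cells. Duplicate wells, eight-point half-log series topping at 100 uM, 0.5% DMSO vehicle and baseline.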

A short description of assay [16]: ATG_XTT_Cytotoxicity: Cytotoxicity Assessment in the Attagene TRANS-FACTORIAL HepG2 Assay (AID 2283584; active = hit-call score of the fitted dose curve at least 0.9, where 1 is the maximum). The method in brief: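 Viability endpoint from XTT after 24 h chemical exposure of reporter-transfected human HepG2 liver cells; signal loss fitted relative to DMSO negative control.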
Assay [17] is described as follows: TOX21_p53_BLA_p2_viability: Viability Assessment in the Tox21 HCT-116 p53 Agonism Beta-lactamase Assay, Phase 2 (AID 2283591; active = hit-call score of the fitted dose curve at least 0.9, where 1 is the maximum;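 note: compound exposure lasted 16 h at 37 °C; actives lower the ATP signal meaning cytotoxicity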). An outline of the steps: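 Cytotoxicity readout: CellTiter-Glo ATP luminescence, 30 min at room temperature, after the beta-lactamase read. Cells were HCT116 exposed 16 h at 37C to compounds pin-transferred at 217-fold dilution from DMSO stocks.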

The target in assay [18] is Cellular tumor antigen p53 (Homo sapiens) (UniProt P04637). As to the kind of experiment: TOX21_p53_BLA_p2_ratio: Tox21 HCT-116 p53 Agonism Beta-lactamase Assay, Ratio, Phase 2 (AID 2283592; active = hit-call score of the fitted dose curve at least 0.9, where 1 is the maximum). An outline of the steps:
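Gain-of-signal p53 agonism was scored from the beta-lactamase FRET ratio (460/530 nm, 405 nm excitation) in HCT116 cells treated 16 h at 37C, 5% CO2, with DMSO serving as negative control and baseline.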

In PubChem BioAssay (EPA / NIEHS) one finds outcome and AC50 data, which are given here for 5 compounds.

“And” between values parts separate entries of the source, which are not always exact repeats. Equal entries are not always repeated. Inconclusive results are not listed. More than one record can exist for a structure, and the calls need not agree. The source made the active and inactive calls. Rule for the calls, unless noted: active = hit-call score of the fitted dose curve at least 0.9, where 1 is the maximum; inactive = score below 0.9.

Cellular tumor antigen p53 (Homo sapiens), sequence (P04637 whole entry, looked up): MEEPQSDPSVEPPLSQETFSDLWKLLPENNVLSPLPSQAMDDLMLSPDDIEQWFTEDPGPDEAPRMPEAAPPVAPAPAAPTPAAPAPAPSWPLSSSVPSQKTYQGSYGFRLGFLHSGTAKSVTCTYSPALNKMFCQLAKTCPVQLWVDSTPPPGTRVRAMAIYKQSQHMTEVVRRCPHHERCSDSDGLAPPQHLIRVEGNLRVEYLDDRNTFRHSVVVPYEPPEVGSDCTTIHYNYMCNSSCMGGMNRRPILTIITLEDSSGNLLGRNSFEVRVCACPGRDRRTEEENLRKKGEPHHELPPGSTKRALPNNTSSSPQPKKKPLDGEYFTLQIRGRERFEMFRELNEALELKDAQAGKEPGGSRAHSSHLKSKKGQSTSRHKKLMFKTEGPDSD
Signal transducer and activator of transcription 3 (Homo sapiens), sequence (P40763 whole entry, looked up): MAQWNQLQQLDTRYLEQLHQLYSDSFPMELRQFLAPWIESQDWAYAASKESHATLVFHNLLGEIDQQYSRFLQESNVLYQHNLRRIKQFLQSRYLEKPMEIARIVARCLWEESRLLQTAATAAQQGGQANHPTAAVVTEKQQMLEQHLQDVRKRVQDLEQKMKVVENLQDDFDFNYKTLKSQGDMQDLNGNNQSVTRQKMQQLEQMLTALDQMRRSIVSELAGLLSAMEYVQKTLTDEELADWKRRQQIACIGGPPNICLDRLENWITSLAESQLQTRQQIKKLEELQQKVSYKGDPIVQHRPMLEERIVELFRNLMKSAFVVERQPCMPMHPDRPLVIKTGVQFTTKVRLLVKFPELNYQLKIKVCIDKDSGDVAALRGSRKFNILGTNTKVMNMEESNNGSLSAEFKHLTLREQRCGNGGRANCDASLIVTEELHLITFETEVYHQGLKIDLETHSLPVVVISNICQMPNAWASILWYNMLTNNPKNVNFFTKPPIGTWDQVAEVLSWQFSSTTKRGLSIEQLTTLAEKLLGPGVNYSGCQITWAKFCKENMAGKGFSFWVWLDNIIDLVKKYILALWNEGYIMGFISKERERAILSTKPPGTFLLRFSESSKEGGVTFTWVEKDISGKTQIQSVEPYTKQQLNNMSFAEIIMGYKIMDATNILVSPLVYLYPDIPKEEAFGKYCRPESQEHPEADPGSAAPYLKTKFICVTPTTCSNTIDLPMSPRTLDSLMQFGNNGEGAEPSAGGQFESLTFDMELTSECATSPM
Nuclear factor erythroid 2-related factor 2 (Homo sapiens), sequence (Q16236 whole entry, looked up): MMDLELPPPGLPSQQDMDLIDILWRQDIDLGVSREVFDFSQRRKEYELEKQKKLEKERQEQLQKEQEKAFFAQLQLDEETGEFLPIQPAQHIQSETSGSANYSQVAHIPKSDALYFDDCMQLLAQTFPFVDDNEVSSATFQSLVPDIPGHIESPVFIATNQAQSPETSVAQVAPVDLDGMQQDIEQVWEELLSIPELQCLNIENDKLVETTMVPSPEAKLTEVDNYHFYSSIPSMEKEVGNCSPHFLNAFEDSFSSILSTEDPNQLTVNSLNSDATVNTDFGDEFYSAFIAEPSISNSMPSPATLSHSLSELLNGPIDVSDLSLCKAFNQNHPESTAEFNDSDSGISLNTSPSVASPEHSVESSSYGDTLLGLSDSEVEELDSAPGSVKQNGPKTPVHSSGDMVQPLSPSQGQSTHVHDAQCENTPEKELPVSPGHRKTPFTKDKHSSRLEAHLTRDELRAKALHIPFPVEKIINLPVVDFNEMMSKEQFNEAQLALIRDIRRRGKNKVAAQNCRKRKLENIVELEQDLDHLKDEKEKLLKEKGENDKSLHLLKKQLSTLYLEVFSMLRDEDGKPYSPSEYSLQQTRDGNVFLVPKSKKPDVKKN

On to `O=C(O)C(F)(F)C(F)(F)C(F)(F)C(F)(F)C(F)(F)C(F)(F)C(F)(F)C(F)(F)C(F)(F)F`, for which the call in assay [1], in [2], in assay [14], in [16], in assay [17] and in assay [18] was inactive. Moreover, the AC50 in [3] is 88.9 µM (active); in [4], 79.3 µM (active); in assay [5] it was 61.8 µM (active); in assay [6], 35.7 µM (active); in assay [7] it was 23.4 µM (active); in assay [8], 23.3 µM (active). In addition, the AC50 is 91.7 µM (active) in [9]; 78 µM (active) in assay [10]; 15.6 µM (active) in assay [11]; 36.2 µM (active) in assay [12]; 38.6 µM (active) in [13]; 63.4 µM (active) in assay [15].
Regarding `CCCN(CCC)N=O`, the compound was classed as inactive in assay [1], in assay [2], in assay [3], in assay [4], in assay [5] and in assay [6]. The compound was classed as inactive in assay [7], in [8], in assay [9], in assay [10], in [11] and in assay [12]. The call in assay [13], in assay [14], in assay [15], in assay [16], in assay [17] and in assay [18] was inactive.
With `CCOC(=O)C(O)(c1ccc(Cl)cc1)c1ccc(Cl)cc1`, the call in [1], in assay [2], in assay [3], in assay [4], in assay [5] and in [6] was inactive. Moreover, the outcome in assay [7], in assay [8], in [9], in assay [10], in assay [11] and in assay [13] was inactive. Also, the compound was called inactive in assay [14], in [15] and in [16]. The AC50 in assay [12] was 67.4 µM (active); in assay [17], 67.1 µM (active) and 17.8 µM (active); in [18], 63.8 µM (active) and 32.9 µM (active).
As to `ClC1=C(Cl)[C@]2(Cl)[C@@H]3[C@@H](Cl)[C@H]4O[C@H]4[C@@H]3C1(Cl)C2(Cl)Cl`, the call in [1], in assay [2], in [3], in assay [4], in [5] and in assay [6] was inactive. Also, the compound was classed as inactive in assay [7], in [8], in [9], in assay [10], in [11] and in [13]. Besides, the outcome in [14], in assay [15], in assay [16] and in assay [18] was inactive. Also, the AC50 is 2.1 µM (active) in assay [12] and 76.7 µM (active) in assay [17].
`CCC(=O)O[C@H]1CC[C@H]2[C@@H]3CCC4=CC(=O)CC[C@]4(C)[C@H]3CC[C@]12C`: the result in [1], in assay [2], in assay [3], in assay [4], in assay [6] and in assay [7] was inactive. Moreover, the compound was called inactive in assay [8], in [9], in [10], in [11], in assay [13] and in assay [14]. The result in [15], in assay [16], in assay [17] and in assay [18] was inactive. Moreover, the AC50 in [5] is 12.6 µM (active); in assay [12], 5.32 µM (active); in assay [17], 70.4 µM (active); in assay [18], 87.7 µM (active).

A word on the AC50: it is the midpoint of the concentration-response curve, whichever way the signal moves.
